# PubChem BioAssay (NCATS)
# Results filed as inconclusive are left out. A call without a number means that no potency is given here. Active and inactive are the calls of the source. Calls come from the whole dose curve; as a rule, active = well fitted curve in the direction sought with a large enough effect; inconclusive = small, poorly fitted or top-dose-only effect, or another doubt; inactive = no such curve, though single readings can be large; an effect the other way counts as inactive or inconclusive.
# Assay: qHTS of pediatric cancer cell lines to identify multiple opportunities for drug repurposing: Primary screen for Rh18 cells (AID 1347102); note: nearly all actives have a fitted effect of over 65% in size
# Settings: Rh18 rhabdomyosarcoma viability, CellTiter-Glo luminescence, 48 h; series mostly up to 46 µM
# Outline: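 Viability after 48 h compound treatment at 37C, 500-1,000 cells/well, read as ATP luminescence with CellTiter-Glo. Primary screens used 11-point (MIPE, 0.78 nM-46 µM) or 8-point (NPC, 0.59 nM-46 µM) final concentrations; follow-up screens used 11-point dilutions.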
Structure (SMILES),Potency,"activity change, negative = cytotoxic"
CCC(C(=O)OCCOCCN(CC)CC)c1ccccc1 (stereo not drawn),inactive,–
CC(CNC1CCCCC1)OC(=O)c1ccccc1 (stereo not drawn),inactive,–
CCCCCCCCCCC[C@@H](C[C@@H]1OC(=O)[C@H]1CCCCCC)OC(=O)[C@H](CC(C)C)NC=O,inactive,–
CNCCc1ccccn1,inactive,–
C#C[C@]1(O)CC[C@H]2[C@@H]3CCC4=CC(=O)CC[C@@H]4[C@H]3CC[C@@]21CC,inactive,–
CCN[C@@H]1C[C@H](N)[C@@H](OC2OC(CN)=CCC2N)[C@H](O)[C@H]1O[C@H]1OC[C@](C)(O)[C@H](NC)[C@H]1O (stereo partly drawn),–,7.22% [at 0.597 µM] (inactive)
O=[N+]([O-])c1cccc(S(=O)(=O)NCCNS(=O)(=O)c2cccc([N+](=O)[O-])c2)c1,inactive,–
CCc1oc2ccccc2c1C(=O)c1cc(I)c(O)c(I)c1,inactive,–
CN(Cc1ccc(C(C)(C)C)cc1)Cc1cccc2ccccc12,inactive,–
O=C1C(=O)c2ccccc2C(O)=C1C1CCC(c2ccc(Cl)cc2)CC1 (stereo not drawn),inactive,–
CCc1ccc(C(=O)C(C)CN2CCCCC2)cc1 (stereo not drawn),inactive,–
COc1cc(C(=O)NCc2ccc(OCCN(C)C)cc2)cc(OC)c1OC,inactive,–
CC(=O)NCCCCCC(=O)O,inactive,–
CCOC(=O)Nc1ccc2c(c1)N(C(=O)CCN1CCOCC1)c1ccccc1S2,inactive,–
CCOC(=O)c1ccc(N)cc1,inactive,–
NC(=O)c1ccccc1O,inactive,–
CC(C)(Cc1c[nH]c2ccccc12)NCC(O)COc1ccccc1C#N (stereo not drawn),inactive,–
CCCCN1C[C@H](O)[C@@H](O)[C@H](O)[C@H]1CO,inactive,–
CCCCCCCCCCCCSCCOCCO,inactive,–
C[C@H]1[C@H]2CC[C@H]3[C@@H]4CC=C5C[C@@H](N(C)C)CC[C@]5(C)[C@H]4CC[C@]23CN1C,inactive,–
O=C(c1ccc(F)cc1)C1CCN(CCn2c(=S)[nH]c3ccccc3c2=O)CC1,inactive,–
CCCCC(CC)CN1CN(CC(CC)CCCC)CC(C)(N)C1 (stereo not drawn),inactive,–
CCC1Nc2cc(Cl)c(S(N)(=O)=O)cc2S(=O)(=O)N1 (stereo not drawn),inactive,–
CCc1oc2ccccc2c1C(=O)c1cc(Br)c(O)c(Br)c1,inactive,–
CCN(CC)CCOC(=O)C(Cc1cccc2ccccc12)CC1CCCO1 (stereo not drawn),inactive,–
CCCCCCCCCCCCOCCOCCOCCOCCOCCOCCOCCOCCOCCO,inactive,–
OC[C@H]1O[C@@H](Oc2ccc(O)cc2)[C@H](O)[C@@H](O)[C@@H]1O,inactive,–

# Assay: qHTS of pediatric cancer cell lines to identify multiple opportunities for drug repurposing: Primary screen for OHS-50 cells (AID 1347103); note: nearly all actives have a fitted effect of over 40% in size; note: potency is the fitted concentration of half-maximal effect
# Settings: OHS-50 osteosarcoma viability, CellTiter-Glo luminescence, 48 h; series mostly up to 57.3 µM
# Outline: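 Cells (500-1,000/well) rested 5 h, then received compounds for 48 h; metabolically active cells were measured by CellTiter-Glo luminescence. Final concentrations spanned up to 46 µM (MIPE, 11-point) or 0.59 nM-46 µM (NPC, 8-point) in primary screens, 11-point in follow-ups.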
Structure (SMILES),Potency,"activity change, negative = cytotoxic"
CCC(C(=O)OCCOCCN(CC)CC)c1ccccc1 (stereo not drawn),inactive,–
CC(CNC1CCCCC1)OC(=O)c1ccccc1 (stereo not drawn),inactive,–
CNCCc1ccccn1,inactive,–
C#C[C@]1(O)CC[C@H]2[C@@H]3CCC4=CC(=O)CC[C@@H]4[C@H]3CC[C@@]21CC,inactive,–
CCN[C@@H]1C[C@H](N)[C@@H](OC2OC(CN)=CCC2N)[C@H](O)[C@H]1O[C@H]1OC[C@](C)(O)[C@H](NC)[C@H]1O (stereo partly drawn),–,0.649% [at 0.73 µM] (inactive)
C#C[C@]1(O)CC[C@H]2[C@@H]3CCC4=Cc5oncc5C[C@]4(C)[C@H]3CC[C@@]21C,24.6 µM (active),–
COc1cc([C@H]2Oc3cc([C@H]4Oc5cc(O)cc(O)c5C(=O)[C@@H]4O)ccc3O[C@@H]2CO)ccc1O,inactive,–
O=C1C(=O)c2ccccc2C(O)=C1C1CCC(c2ccc(Cl)cc2)CC1 (stereo not drawn),inactive,–
CCc1ccc(C(=O)C(C)CN2CCCCC2)cc1 (stereo not drawn),inactive,–
COc1cc(C(=O)NCc2ccc(OCCN(C)C)cc2)cc(OC)c1OC,inactive,–
CC(=O)NCCCCCC(=O)O,inactive,–
CN1CCN(CCC(=O)N2c3ccccc3Sc3ccc(C(F)(F)F)cc32)CC1,17.4 µM (active),–
CNCCCCOc1ccccc1Cc1ccccc1,17.4 µM (active),–
CCOC(=O)Nc1ccc2c(c1)N(C(=O)CCN1CCOCC1)c1ccccc1S2,inactive,–
NC(=O)c1ccccc1O,inactive,–
CC(=O)Nc1ccc(S(=O)(=O)Nc2ccc([N+](=O)[O-])cc2)cc1,inactive,–
CCCCN1C[C@H](O)[C@@H](O)[C@H](O)[C@H]1CO,inactive,–
CCC1Nc2cc(Cl)c(S(N)(=O)=O)cc2S(=O)(=O)N1 (stereo not drawn),inactive,–
CCNC(=O)NCc1cccc(Cl)c1,inactive,–
CCCCCCCCCCCCOCCOCCOCCOCCOCCOCCOCCOCCOCCO,15.5 µM (active),–
OC[C@H]1O[C@@H](Oc2ccc(O)cc2)[C@H](O)[C@@H](O)[C@@H]1O,inactive,–

# Assay: qHTS of pediatric cancer cell lines to identify multiple opportunities for drug repurposing: Primary screen for RD cells (AID 1347104); note: nearly all actives have a fitted effect of over 55% in size; note: potency is the fitted concentration of half-maximal effect
# Settings: RD rhabdomyosarcoma viability, CellTiter-Glo luminescence, 48 h; series mostly up to 46 µM
# Outline: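 Primary screen of approved and investigational compounds on cells in growth media at 37 degrees C, 5% CO2. MIPE set at 11-point and NPC set at 8-point dilutions; viability scored by ATP-based luminescence at 48 hours.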
Structure (SMILES),Potency,"activity change, negative = cytotoxic"
CCC(C(=O)OCCOCCN(CC)CC)c1ccccc1 (stereo not drawn),inactive,–
c1ccc(-c2nc[nH]c2-c2ccccc2)cc1,inactive,–
CC(CNC1CCCCC1)OC(=O)c1ccccc1 (stereo not drawn),inactive,–
CNCCc1ccccn1,inactive,–
C#C[C@]1(O)CC[C@H]2[C@@H]3CCC4=CC(=O)CC[C@@H]4[C@H]3CC[C@@]21CC,inactive,–
CCN[C@@H]1C[C@H](N)[C@@H](OC2OC(CN)=CCC2N)[C@H](O)[C@H]1O[C@H]1OC[C@](C)(O)[C@H](NC)[C@H]1O (stereo partly drawn),–,-1.92% [at 0.597 µM] (inactive)
O=[N+]([O-])c1cccc(S(=O)(=O)NCCNS(=O)(=O)c2cccc([N+](=O)[O-])c2)c1,inactive,–
CN(Cc1ccc(C(C)(C)C)cc1)Cc1cccc2ccccc12,inactive,–
O=C1C(=O)c2ccccc2C(O)=C1C1CCC(c2ccc(Cl)cc2)CC1 (stereo not drawn),inactive,–
CCc1ccc(C(=O)C(C)CN2CCCCC2)cc1 (stereo not drawn),inactive,–
COc1cc(C(=O)NCc2ccc(OCCN(C)C)cc2)cc(OC)c1OC,inactive,–
CN1CCN(CCC(=O)N2c3ccccc3Sc3ccc(C(F)(F)F)cc32)CC1,23.7 µM (active),–
CC(=O)Nc1ccc(S(=O)(=O)Nc2ccc([N+](=O)[O-])cc2)cc1,inactive,–
CCCCN1C[C@H](O)[C@@H](O)[C@H](O)[C@H]1CO,inactive,–
CCCCCCCCCCCCSCCOCCO,inactive,–
CCCCC(CC)CN1CN(CC(CC)CCCC)CC(C)(N)C1 (stereo not drawn),inactive,–
CCC1Nc2cc(Cl)c(S(N)(=O)=O)cc2S(=O)(=O)N1 (stereo not drawn),inactive,–
CCNC(=O)NCc1cccc(Cl)c1,inactive,–
O=C(CCN1CCN2CCCC2C1)N1c2ccccc2Sc2ccc(Cl)cc21 (stereo not drawn),inactive,–
OC[C@H]1O[C@@H](Oc2ccc(O)cc2)[C@H](O)[C@@H](O)[C@@H]1O,inactive,–
